The source of these data is ChEMBL document CHEMBL1961873, “Compounds: GSK PKIS; Assays: Nanosyn kinase panel” (2012).

In test [1] the target is Ribosomal protein S6 kinase alpha-6 (Homo sapiens) (UniProt Q9UK32). The note with it: at 1 µM.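 Also: each value is a mean inhibition of RSK4 from a GSK PKIS panel screen.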
Test [2] has as its target T1, Serine/threonine-protein kinase Sgk1 (Homo sapiens) (UniProt O00141).
T1 sequence (whole entry): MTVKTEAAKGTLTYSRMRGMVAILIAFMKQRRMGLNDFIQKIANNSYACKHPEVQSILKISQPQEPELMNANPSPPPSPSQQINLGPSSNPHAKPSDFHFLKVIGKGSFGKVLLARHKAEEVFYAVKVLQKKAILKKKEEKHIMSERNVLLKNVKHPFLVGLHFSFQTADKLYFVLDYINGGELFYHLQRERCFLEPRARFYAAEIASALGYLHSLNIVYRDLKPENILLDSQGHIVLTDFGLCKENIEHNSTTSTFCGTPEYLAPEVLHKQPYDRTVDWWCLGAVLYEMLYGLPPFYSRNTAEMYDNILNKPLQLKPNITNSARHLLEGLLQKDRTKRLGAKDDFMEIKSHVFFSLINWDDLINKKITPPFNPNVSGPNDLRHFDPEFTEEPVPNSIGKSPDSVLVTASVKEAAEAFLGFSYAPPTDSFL
The note with it: at 0.1 µM.

Test [3] deals with T1, Serine/threonine-protein kinase Sgk1 (Homo sapiens). The note with it: at 1 µM.
Test [4] deals with T2, Serine/threonine-protein kinase Sgk2 (Homo sapiens) (UniProt Q9HBY8).
T2 sequence (whole entry): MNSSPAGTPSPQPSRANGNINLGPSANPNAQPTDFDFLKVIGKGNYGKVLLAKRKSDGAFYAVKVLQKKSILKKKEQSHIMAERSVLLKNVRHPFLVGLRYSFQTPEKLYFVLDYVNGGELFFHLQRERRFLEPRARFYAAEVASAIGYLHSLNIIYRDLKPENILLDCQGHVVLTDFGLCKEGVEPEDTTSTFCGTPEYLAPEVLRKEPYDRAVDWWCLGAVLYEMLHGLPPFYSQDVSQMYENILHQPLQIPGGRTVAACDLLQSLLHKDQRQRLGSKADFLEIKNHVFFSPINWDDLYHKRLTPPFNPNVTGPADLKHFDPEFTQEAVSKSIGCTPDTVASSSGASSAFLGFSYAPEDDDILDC
The note with it: at 0.1 µM.

Test [5] has as its target T2, Serine/threonine-protein kinase Sgk2 (Homo sapiens). The note with it: at 1 µM.
For test [6], the target named is T3, Serine/threonine-protein kinase Sgk3 (Homo sapiens) (UniProt Q96BR1).
T3 sequence (whole entry): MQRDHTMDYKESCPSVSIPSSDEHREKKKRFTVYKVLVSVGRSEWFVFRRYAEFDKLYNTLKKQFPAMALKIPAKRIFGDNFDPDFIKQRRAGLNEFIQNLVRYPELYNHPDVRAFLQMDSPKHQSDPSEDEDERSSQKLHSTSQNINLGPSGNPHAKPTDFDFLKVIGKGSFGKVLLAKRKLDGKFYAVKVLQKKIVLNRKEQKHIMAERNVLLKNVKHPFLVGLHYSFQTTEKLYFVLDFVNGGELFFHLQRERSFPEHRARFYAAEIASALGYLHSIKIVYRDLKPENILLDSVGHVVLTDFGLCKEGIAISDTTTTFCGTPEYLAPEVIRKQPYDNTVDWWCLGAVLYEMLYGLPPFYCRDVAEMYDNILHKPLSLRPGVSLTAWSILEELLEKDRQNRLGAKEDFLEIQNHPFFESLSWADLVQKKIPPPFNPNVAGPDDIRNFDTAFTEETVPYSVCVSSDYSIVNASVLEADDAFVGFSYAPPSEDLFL
The note with it: at 0.1 µM.

Test [7] deals with T3, Serine/threonine-protein kinase Sgk3 (Homo sapiens). The conditions noted are these: at 1 µM.
Test [8] deals with 5'-AMP-activated protein kinase catalytic subunit alpha-1 (Homo sapiens) (UniProt Q13131). The note with it: at 0.1 µM.
Test [9] shares this target. The conditions noted are these: at 1 µM.
Test [10] addresses 5'-AMP-activated protein kinase catalytic subunit alpha-2 (Homo sapiens) (UniProt P54646). The conditions noted are these: at 0.1 µM.
Test [11] has the same target. The note with it: at 1 µM.
Test [12] addresses T4, NUAK family SNF1-like kinase 1 (Homo sapiens) (UniProt O60285).
T4 sequence (whole entry): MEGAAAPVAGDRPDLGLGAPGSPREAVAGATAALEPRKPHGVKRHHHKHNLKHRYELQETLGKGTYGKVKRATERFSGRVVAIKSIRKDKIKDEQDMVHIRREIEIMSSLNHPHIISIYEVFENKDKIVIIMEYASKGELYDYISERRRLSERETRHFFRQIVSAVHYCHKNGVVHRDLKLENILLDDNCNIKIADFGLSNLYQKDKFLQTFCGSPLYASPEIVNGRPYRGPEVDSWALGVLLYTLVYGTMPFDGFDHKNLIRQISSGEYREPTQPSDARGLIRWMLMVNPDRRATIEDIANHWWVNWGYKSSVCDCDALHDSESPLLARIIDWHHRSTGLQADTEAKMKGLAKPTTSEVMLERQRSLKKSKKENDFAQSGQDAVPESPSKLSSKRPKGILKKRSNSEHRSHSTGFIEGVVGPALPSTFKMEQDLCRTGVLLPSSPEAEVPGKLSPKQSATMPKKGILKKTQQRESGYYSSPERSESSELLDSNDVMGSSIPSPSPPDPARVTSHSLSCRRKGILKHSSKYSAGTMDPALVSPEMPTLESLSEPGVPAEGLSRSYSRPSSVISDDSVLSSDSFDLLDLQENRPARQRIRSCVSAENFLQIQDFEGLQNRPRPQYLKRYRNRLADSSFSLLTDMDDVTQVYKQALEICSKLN
The note with it: at 0.1 µM.

Test [13] has as its target T4, NUAK family SNF1-like kinase 1 (Homo sapiens). The note with it: at 1 µM.
Test [14] has as its target T5, Serine/threonine-protein kinase BRSK1 (Homo sapiens) (UniProt Q8TDC3).
T5 sequence (whole entry): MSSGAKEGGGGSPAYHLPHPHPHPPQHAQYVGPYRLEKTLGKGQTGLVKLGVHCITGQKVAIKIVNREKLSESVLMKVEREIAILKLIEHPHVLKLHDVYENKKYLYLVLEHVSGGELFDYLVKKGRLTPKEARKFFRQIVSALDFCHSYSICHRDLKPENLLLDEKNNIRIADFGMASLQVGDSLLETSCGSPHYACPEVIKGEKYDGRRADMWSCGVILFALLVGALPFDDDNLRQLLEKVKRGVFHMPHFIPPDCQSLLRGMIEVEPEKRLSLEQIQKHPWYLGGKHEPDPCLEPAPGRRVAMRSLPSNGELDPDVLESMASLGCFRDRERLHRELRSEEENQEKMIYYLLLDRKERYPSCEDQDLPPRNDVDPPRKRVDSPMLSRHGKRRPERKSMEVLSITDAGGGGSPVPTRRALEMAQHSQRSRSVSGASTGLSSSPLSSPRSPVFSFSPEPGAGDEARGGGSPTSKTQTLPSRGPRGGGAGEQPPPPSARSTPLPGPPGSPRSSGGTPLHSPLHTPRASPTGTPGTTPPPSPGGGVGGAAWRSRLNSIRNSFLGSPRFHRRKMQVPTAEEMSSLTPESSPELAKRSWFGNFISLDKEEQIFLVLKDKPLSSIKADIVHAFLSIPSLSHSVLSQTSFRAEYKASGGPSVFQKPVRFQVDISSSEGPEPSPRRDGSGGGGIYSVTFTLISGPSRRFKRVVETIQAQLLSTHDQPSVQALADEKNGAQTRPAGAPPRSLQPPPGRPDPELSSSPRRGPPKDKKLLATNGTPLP
The conditions noted are these: at 0.1 µM.

Test [15] deals with T5, Serine/threonine-protein kinase BRSK1 (Homo sapiens). The conditions noted are these: at 1 µM.
In test [16] the target is T6, Serine/threonine-protein kinase BRSK2 (Homo sapiens) (UniProt Q8IWQ3).
T6 sequence (whole entry): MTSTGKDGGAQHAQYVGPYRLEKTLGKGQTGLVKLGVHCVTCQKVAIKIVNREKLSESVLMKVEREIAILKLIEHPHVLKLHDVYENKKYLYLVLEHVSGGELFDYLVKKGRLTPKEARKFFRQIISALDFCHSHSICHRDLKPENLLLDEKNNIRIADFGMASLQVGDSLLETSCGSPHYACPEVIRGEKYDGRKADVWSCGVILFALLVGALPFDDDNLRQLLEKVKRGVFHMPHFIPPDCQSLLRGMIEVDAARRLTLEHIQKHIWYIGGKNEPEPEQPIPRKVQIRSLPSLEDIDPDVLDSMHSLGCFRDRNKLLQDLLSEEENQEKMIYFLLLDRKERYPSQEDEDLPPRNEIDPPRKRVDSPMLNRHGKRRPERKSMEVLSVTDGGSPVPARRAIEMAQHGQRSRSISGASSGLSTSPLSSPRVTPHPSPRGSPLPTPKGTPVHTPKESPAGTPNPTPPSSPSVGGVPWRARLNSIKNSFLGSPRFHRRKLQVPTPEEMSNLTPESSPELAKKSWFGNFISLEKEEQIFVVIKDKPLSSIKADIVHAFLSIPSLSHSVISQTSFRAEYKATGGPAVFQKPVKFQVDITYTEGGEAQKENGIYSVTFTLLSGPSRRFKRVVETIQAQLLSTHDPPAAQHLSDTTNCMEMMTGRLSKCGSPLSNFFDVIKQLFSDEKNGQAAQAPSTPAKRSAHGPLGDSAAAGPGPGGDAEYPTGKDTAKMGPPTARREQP
The conditions noted are these: at 0.1 µM.

In test [17] the target is T6, Serine/threonine-protein kinase BRSK2 (Homo sapiens). The conditions noted are these: at 1 µM.
Test [18] addresses Calcium/calmodulin-dependent protein kinase type 1D (Homo sapiens) (UniProt Q8IU85). The note with it: at 0.1 µM.
Test [19] shares this target. The conditions noted are these: at 1 µM.
The target in test [20] is Calcium/calmodulin-dependent protein kinase type II subunit alpha (Homo sapiens) (UniProt Q9UQM7). The conditions noted are these: at 0.1 µM.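 Also: reported values are averages (mean inhibition of CAMK2A).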
Chain of Calcium/calmodulin-dependent protein kinase type II subunit alpha (Homo sapiens) (Q9UQM7 whole entry): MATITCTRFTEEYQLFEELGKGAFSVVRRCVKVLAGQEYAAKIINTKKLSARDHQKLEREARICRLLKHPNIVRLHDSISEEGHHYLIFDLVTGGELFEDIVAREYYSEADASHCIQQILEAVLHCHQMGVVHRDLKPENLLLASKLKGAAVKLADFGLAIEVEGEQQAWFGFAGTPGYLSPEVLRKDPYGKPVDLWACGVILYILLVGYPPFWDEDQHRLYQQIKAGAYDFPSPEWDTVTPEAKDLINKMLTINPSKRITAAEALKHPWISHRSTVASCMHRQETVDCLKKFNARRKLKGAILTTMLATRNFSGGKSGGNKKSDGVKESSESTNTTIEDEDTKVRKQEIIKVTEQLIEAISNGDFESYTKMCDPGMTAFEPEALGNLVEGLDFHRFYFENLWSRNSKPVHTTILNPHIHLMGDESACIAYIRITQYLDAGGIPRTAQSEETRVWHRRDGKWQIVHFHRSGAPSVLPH

Chain of 5'-AMP-activated protein kinase catalytic subunit alpha-2 (Homo sapiens) (P54646 whole entry, looked up): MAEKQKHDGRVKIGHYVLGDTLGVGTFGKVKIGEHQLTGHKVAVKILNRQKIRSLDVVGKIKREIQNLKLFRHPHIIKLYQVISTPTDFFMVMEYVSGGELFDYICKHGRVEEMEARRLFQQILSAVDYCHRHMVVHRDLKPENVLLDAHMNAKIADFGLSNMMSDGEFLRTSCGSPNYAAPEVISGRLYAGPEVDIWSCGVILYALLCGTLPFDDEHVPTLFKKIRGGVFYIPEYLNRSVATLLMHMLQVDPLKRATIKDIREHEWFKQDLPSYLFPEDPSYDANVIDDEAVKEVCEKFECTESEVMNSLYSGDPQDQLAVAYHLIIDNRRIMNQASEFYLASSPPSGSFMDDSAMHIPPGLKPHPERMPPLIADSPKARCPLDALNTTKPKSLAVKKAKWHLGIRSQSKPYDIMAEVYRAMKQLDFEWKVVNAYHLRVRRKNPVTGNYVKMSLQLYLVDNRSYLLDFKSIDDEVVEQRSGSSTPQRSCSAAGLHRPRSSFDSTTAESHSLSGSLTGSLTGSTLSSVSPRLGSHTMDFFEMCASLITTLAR
Chain of Calcium/calmodulin-dependent protein kinase type 1D (Homo sapiens) (Q8IU85 whole entry, looked up): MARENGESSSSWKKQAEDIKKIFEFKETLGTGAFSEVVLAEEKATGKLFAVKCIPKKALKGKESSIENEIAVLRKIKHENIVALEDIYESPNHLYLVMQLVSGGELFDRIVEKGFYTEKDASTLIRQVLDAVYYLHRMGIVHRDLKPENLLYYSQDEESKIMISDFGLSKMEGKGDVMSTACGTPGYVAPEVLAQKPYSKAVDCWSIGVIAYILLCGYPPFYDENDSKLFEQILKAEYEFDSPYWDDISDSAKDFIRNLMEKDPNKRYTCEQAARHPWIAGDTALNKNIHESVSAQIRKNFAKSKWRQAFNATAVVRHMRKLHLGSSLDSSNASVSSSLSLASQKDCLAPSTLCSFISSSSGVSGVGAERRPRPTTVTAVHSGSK
Chain of Ribosomal protein S6 kinase alpha-6 (Homo sapiens) (Q9UK32 whole entry): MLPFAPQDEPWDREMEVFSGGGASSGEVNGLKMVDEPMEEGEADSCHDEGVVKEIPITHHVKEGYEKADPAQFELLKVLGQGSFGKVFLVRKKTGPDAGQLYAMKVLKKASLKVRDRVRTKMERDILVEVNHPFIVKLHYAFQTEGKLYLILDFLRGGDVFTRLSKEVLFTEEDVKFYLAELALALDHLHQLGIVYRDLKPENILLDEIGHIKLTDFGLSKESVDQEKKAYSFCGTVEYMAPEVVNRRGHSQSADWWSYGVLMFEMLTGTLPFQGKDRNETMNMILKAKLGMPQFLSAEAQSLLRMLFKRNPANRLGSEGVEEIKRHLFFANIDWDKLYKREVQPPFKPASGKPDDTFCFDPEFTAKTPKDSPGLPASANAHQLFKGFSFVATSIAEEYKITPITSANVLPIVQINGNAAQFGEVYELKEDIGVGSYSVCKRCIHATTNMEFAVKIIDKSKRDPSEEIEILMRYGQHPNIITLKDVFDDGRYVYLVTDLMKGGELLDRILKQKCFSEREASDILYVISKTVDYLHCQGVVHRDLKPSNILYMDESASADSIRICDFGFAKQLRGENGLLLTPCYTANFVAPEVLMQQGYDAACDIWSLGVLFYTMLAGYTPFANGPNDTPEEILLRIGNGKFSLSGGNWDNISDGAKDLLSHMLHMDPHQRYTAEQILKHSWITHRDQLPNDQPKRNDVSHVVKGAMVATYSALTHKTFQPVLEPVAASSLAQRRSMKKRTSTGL
Chain of 5'-AMP-activated protein kinase catalytic subunit alpha-1 (Homo sapiens) (Q13131 whole entry, looked up): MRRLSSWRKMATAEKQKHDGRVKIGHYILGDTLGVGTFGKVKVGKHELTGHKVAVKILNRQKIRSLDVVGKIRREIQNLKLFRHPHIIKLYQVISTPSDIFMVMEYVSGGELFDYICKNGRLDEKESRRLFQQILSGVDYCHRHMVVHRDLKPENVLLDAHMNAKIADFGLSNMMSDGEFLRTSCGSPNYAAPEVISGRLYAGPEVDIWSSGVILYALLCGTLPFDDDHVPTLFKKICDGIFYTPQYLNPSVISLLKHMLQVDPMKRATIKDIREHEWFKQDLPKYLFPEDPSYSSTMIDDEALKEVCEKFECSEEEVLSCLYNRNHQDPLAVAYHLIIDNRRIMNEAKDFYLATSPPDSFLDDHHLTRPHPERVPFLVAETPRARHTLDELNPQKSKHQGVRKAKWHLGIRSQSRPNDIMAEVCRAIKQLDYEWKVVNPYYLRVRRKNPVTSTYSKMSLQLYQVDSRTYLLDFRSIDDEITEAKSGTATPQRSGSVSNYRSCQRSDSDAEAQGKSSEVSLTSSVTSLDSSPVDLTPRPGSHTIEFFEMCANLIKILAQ

In the case of `CC1=C(C(=O)Nc2cc(Cl)c3[nH]ncc3c2)C(c2ccc(C(F)(F)F)cc2)CC(=O)N1` (stereo not given), the inhibition in test [1] was determined as 36.4%; in test [2] it was 4.9%; in test [3] it was 17.9%; in [4], 4.31%; in test [5], 12.5%; in [6], 8.68%. Further, the inhibition worked out at 34.4% in test [7]; 18.4% in [8]; 62.2% in test [9]; 5.35% in test [10]; 16.3% in test [11]; 1.17% in test [12]. The inhibition in [13] is 5.4%; in test [14] it was 0.02%; in test [15] it was 3.03%; in test [16] it was 1.64%; in test [17], 8.61%; in test [18], -0.28%. Besides, the inhibition amounted to 1.73% in test [19] and 1.03% in [20].

Take `O=C(O[C@H]1CN[C@H](C#Cc2cc3ncnc(Nc4ccc(Cc5ccccc5)cc4)c3s2)C1)N1CCOCC1`: the inhibition in test [1] turned out to be 1.25%; in test [2] it was 1.05%; in test [3], 1.98%; in test [4] it was 0.65%; in test [5], 7.04%; in test [6], 2.7%. For the same compound, the inhibition in test [7] was 5.58%; in [8], 2.64%; in [9], 1.94%; in test [10] it was -0.29%; in test [11], 1.84%; in test [12], -3.65%. Also, the inhibition in test [13] was -2.64%; in test [14] it was 0.3%; in test [15] it was 2.86%; in [16], 1.6%; in test [17], 2.92%; in test [18], -0.64%. The results for the inhibition in [19] and in test [20] were -0.69% and 0.64%, respectively.

On to `c1ccc(COc2ccc(Nc3ncnc4ccc(-c5ccco5)cc34)cc2)cc1`, for which the inhibition is -0.53% in test [1]; 1.43% in [2]; 0.51% in test [3]; -1.79% in test [4]; 2.2% in test [5]; -0.56% in test [6]. The inhibition is 0.58% in test [7]; 0.67% in test [8]; 2.29% in test [9]; -2.52% in test [10]; 3.28% in test [11]; -0.16% in [12]. Moreover, the inhibition in test [13] is -1.67%; in test [14] it was -0.97%; in [15], 1.48%; in test [16] it was 0.91%; in [17], 1.54%; in [18], 0.28%. Moreover, the values for the inhibition in test [19] and in test [20] were 11.7% and 2.01%, respectively.
